# Results taken from PubChem BioAssay (EPA / NIEHS).
# Activity calls are given as the source filed them. Rule for the calls: active = hit-call score of the fitted dose curve at least 0.9, where 1 is the maximum; inactive = score below 0.9.
# Assay: ATG_ISRE_CIS: Attagene CIS-FACTORIAL HepG2 Assay for human Interferon Regulatory Factor 1 (IRF1) binding to an Interferon-Stimulated Response Element (ISRE) (AID 2282948)
# Conditions: HepG2 ISRE cis-reporter (Attagene), mRNA transcription readout; actives raise or lower the signal
# Procedure: ATG_CIS is a cell-based, multiplexed-readout assay that uses HepG2, a human liver cell line, with measurements taken at 24 hours after chemical dosing in a 24-well plate.ATG_ISRE_CIS is one of 52 assay component(s) measured or calculated from the ATG_CIS assay. It is designed to make measurements of mRNA induction, a form of inducible reporter, as detected with fluorescence intensity signals by Reverse transcription polymerase chain reaction (RT-PCR) and Capillary electrophoresis technology.Data from the assay component ATG_ISRE_CIS was analyzed into 1 assay endpoint. This assay endpoint, ATG_ISRE_CIS, was analyzed with bidirectional fitting relative to DMSO as the negative control and baseline of activity. Using a type of inducible reporter, measures of mRNA for gain or loss-of-signal activity can be used to understand the reporter gene at the transcription factor-level as they relate to the gene IRF1. Furthermore, this assay endpoint can be referred to as a primary readout, because this assay has produced multiple assay endpoints where this one serves a reporter gene function. To generalize the intended target to other relatable targets, this assay endpoint is annotated to the dna binding intended target family, where the subfamily is interferon regulatory factors.
# Human liver HepG2 cells are transiently transfected with multiple reporter transcription units (MRTUs) in 6-well plates using FuGene 6 reagent (Roche; 3 ml FuGene/1 mg DNA). The MRTU constructs are regulated by a cis-regulating element (promoter). […] A major difference between the CIS and TRANS system is that in CIS activities of endogenous TFs are measured, whereas the TRANS assay evaluates changes in activities of exogenous, chimeric NR-Gal4 proteins. […] At the end of 24 hour incubation, total RNA was isolated using TriZol reagent (Invitrogen). The isolated RNA is then reverse-transcribed using oligo(dT) primer and Mo-MLV reverse transcriptase (Invitrogen) with DNAse I (Ambion) treatment for 30 min. The one-tenth of the produced cDNA was amplified by PCR using Taq DNA polymerase (Invitrogen) and two reporter sequence-specific primers. The PCR products were fluorescently labeled by primer extension with 6-arboxyfluorescein (6-FAM) 5'-labeled reporter sequence-specific primer (2 min at 95 C, 20 s at 68 C and 10 min at 72 C) and these products were digested with 5U of HpaI (New England Biolabs) for 2h at 37 C. The fragments were purified using Qiaquick PCR columns (Qiagen), analyzed on an ABI 3130xL genetic analyzer (Applied Biosystems) with peak positions identified by using a set of X-rhodamine (ROX)-labeled MapMarker1000 molecular weight standards (BioVentures). The raw capillary electrophoresis data was processed using Attagraph software (Attagene).
SMILES,outcome,AC50
COc1ccc([C@@H]2CC(=O)c3c(O)cc(O[C@@H]4O[C@H](CO[C@@H]5O[C@@H](C)[C@H](O)[C@@H](O)[C@H]5O)[C@@H](O)[C@H](O)[C@H]4O)cc3O2)cc1OC,inactive,–
CC(=O)[C@H]1[C@H](C#N)C[C@H]2[C@@H]3CC=C4C[C@@H](O)CC[C@]4(C)[C@H]3CC[C@@]21C,inactive,–
CC(=O)OC1C2(C)CCC(C2)C1(C)C (stereo not given),inactive,–
O=C(Nc1ccccc1SSc1ccccc1NC(=O)c1ccccc1)c1ccccc1,inactive,–
C=C(C)C(=O)OCCO,inactive,–
O=c1c2ccccc2nnn1CCl,inactive,–
C=C[Si](OC(C)=O)(OC(C)=O)OC(C)=O,inactive,–
O=C(O)CC(C(=O)O)C(CC(=O)O)C(=O)O (stereo not given),inactive,–
NCCCN1CCN(CCCN)CC1,inactive,–
CCCCC(CC)COC(=O)c1ccccc1O (stereo not given),inactive,–
OC1CCCC1,inactive,–
CC(C)(C)C(=O)C=Cc1ccc(Cl)cc1,–,24.9 µM (active)
Cc1ccc(N)c([N+](=O)[O-])c1,inactive,–
COC=O,inactive,–
C=C(C)C(=O)OCCOc1ccccc1,inactive,–
O=C(O)C(c1ccc(Cl)cc1)c1ccc(Cl)cc1,inactive,–
CCCOC(=O)CCCCC(=O)OCCC,inactive,–
CCCCCCOc1cc(C)c(O)c(C)c1C,inactive,–
CCCCC(CC)COCC1CO1 (stereo not given),inactive,–
O=CN1CCCCC1,inactive,–

SMILES,outcome,AC50
CN(C)CCCN(C)C,inactive,–
CCCCCCCC[N+](C)(CCCCCCCC)CCCCCCCC,inactive,–
Cc1cc(C)c(C)c(C)c1,inactive,–
c1ccc2c(c1)ccc1cc3c(ccc4ccccc43)cc12,inactive,–
CCCCCC(C)O (stereo not given),inactive,–
COCC(C)N (stereo not given),inactive,–
C=CC(=O)OCCOC1C2CCC1C1CC=CC12 (stereo not given),inactive,–
O=C(C(Cl)Cl)N1CCOC12CCCCC2,inactive,–
Cc1cc(C)c(C)cc1C,inactive,–
CCCOCCOCCOCCO,inactive,–
CCCNC(=O)NS(=O)(=O)c1ccc(Cl)cc1,inactive,–
N#[N+]c1ccc2c(S(=O)(=O)[O-])cccc2c1O,inactive,–
OCCCS,inactive,–
COC(=O)c1ccccc1OC,inactive,–
C[C@]12C=CC(=O)C=C1CC[C@@H]1[C@@H]2[C@@H](O)C[C@@]2(C)[C@H]1CC[C@]2(O)C(=O)CO,inactive,–
CC1=Nc2ccc3ccccc3c2C1(C)C,inactive,–
CC1(C)[C@H]2CC[C@]1(C)C(=O)C2,inactive,–
O=S1(=O)OC(c2ccc(O)cc2)(c2ccc(O)cc2)c2ccccc21,inactive,–
NC(=O)c1ccccc1O,inactive,–
CCCC(=O)OCc1ccccc1,inactive,–
